The text below walks through data of ChEMBL document CHEMBL1157539, “Thousands of chemical starting points for antimalarial lead identification” (Nature, 2010).

What all share (type): functional
The test system of test [1] is Plasmodium falciparum. Kind of test: GSK_TCMDC: Inhibition of Plasmodium falciparum 3D7 in whole red blood cells, using parasite LDH activity as an index of growth. Test compounds present at 2uM.
Test [2] relates to Plasmodium falciparum. Kind of test: GSK_TCMDC: Inhibition of Plasmodium falciparum Dd2 in whole red blood cells, using parasite LDH activity as an index of growth. Test compounds present at 2uM.
The test system of a further test is HepG2. Put plainly: GSK_TCMDC: Percent inhibition of human HepG2 cell line. Test compounds present at 10uM.

Take `COc1cccc(-c2nn(C)c3sc(C(=O)NCCN(C)Cc4ccccc4)cc23)c1`: the Inhibition in the test on Plasmodium falciparum [1] is 92%; in the test on Plasmodium falciparum [2], 26%; with HepG2, 21%.
The like results for `O=C(Nc1ccc(-c2nc3ccccc3[nH]2)cc1)c1ccc(Cl)s1` were, in that order, 99%, 34% and 16%.
For `COc1ccccc1CN1CCC(NC(=O)c2ccc(-c3ccc(N(C)C)cc3)s2)CC1.O=C(O)C(F)(F)F`, the Inhibition is recorded as 90% in the test on Plasmodium falciparum [1], 38% with Plasmodium falciparum [2] and 29% in the test on HepG2.
The like results for `COc1cc(C(C)C)ccc1C1CCN(CCCCNC(=O)c2ccc(NC(=O)c3ccc(Cl)cc3)cc2)CC1.O=C(O)/C=C/C(=O)O` were, in that order, 98%, 99% and 100%.
With `CCn1c(-c2nonc2N)nc2c(-c3cccc(NC(=O)Nc4ccc5c(c4)CCC5)c3)ncc(OCCCN)c21.O=C(O)C(F)(F)F`, the Inhibition was 99% in the test with Plasmodium falciparum [1], 94% with Plasmodium falciparum [2] and 26% in the test on HepG2.
The like results for `COc1ccc(NC(=O)[C@H](Cc2ccccc2)Nc2cc(C)nc(NCCN3CCCC3)n2)cc1.O=C(O)C(F)(F)F` were, in that order, 97%, 3% and 15%.
The like results for `COc1ccc(Cl)cc1-c1nc(C(=O)NCCN2CCCCC2)c(C)s1.O=C(O)C(F)(F)F` were, in that order, 97%, 10% and 16%.
The like results for `N#Cc1ccc(NC(=O)Nc2ccc(OC(F)(F)F)cc2)cc1` were, in that order, 98%, 91% and 43%.
For `COc1cc(Cc2cnc(N)nc2N)c2c(c1OC)OC(C)C=C2` (stereo unspecified), the Inhibition in the test on Plasmodium falciparum [1] was found to be 87%; with Plasmodium falciparum [2], 1%; in the test on HepG2, 0%.
The like results for `CN1CCN(c2ccc(CNc3ccc4ncc(-c5cccc(OC(F)(F)F)c5)n4n3)cc2)CC1` were, in that order, 89%, 78% and 25%.
Turning to `CN(C)CCCNCc1ccc(-c2ccc(CNCCc3ccccc3)cc2)cc1.O=C(O)C(F)(F)F`, the Inhibition came to 100% in the test with Plasmodium falciparum [1], 87% in the test with Plasmodium falciparum [2] and 61% in the test on HepG2.
For `CCNc1cc(C(=O)N[C@@H](Cc2ccccc2)[C@H](O)CN[C@H]2CCc3ccccc32)cc(N2CCCC2=O)c1`, the Inhibition is reported as 98% with Plasmodium falciparum [1], 99% with Plasmodium falciparum [2] and 8% with HepG2.
The like results for `CCN(CCO)CCc1cccc(Nc2nccc(-c3c(-c4ccc(NC(=O)C(C)(C)C)cc4)nn4ccccc34)n2)c1.Cl` were, in that order, 100%, 96% and 62%.
The like results for `CCN(CC)/C(=N/C(=N)NCc1ccc(Cl)cc1)NCCCCCCN/C(=N\C(=N)NCc1ccc(Cl)cc1)N(CC)CC` were, in that order, 100%, 100% and 18%.
The like results for `Clc1cc(Nc2ncnc3cc(C#C[C@H]4CCCN4)sc23)cc2nc(Cc3ccccc3)[nH]c12.O=C(O)C(F)(F)F` were, in that order, 91%, 57% and 29%.
For `Cc1ccccc1/N=C1\NC(=S)N(c2cccc(C(F)(F)F)c2)C12CCC(C(C)(C)C)CC2` (stereo unspecified), the Inhibition in the test with Plasmodium falciparum [1] was 95%; in the test with Plasmodium falciparum [2], 25%; with HepG2, 9%.
Turning to `N#Cc1cccc(C(=O)Nc2cccc(-c3ccc(CN4CCC(O)CC4)cc3)c2)c1.O=C(O)C(F)(F)F`, the Inhibition stood at 86% with Plasmodium falciparum [1], 2% with Plasmodium falciparum [2] and 15% in the test with HepG2.
`O=C(N/N=C/c1nc2ccccc2[nH]1)c1cccc([N+](=O)[O-])c1`: the values for the Inhibition with Plasmodium falciparum [1], with Plasmodium falciparum [2] and in the test on HepG2 were 99%, 82% and 0%, respectively.
For the molecule `COc1cc2c(cc1OCCN1CCC(N3CCCC3)CC1)N(C(=O)/C=C/c1ccccc1Cl)CC2.Cl`, the Inhibition with Plasmodium falciparum [1] turned out to be 100%; with Plasmodium falciparum [2], 68%; with HepG2, 38%.
The like results for `CC(=O)Nc1ccc(S(=O)(=O)Nc2ccc(Nc3nc(C)cc(N(C)C)n3)cc2)cc1` were, in that order, 100%, 22% and 0%.
`FC(F)(F)CNc1nc(Nc2ccc3ncccc3c2)nc2[nH]ccc12.O=C(O)C(F)(F)F`: the Inhibition in the test on Plasmodium falciparum [1] is listed as 87%; in the test on Plasmodium falciparum [2], 83%; in the test with HepG2 it was 37%.
For `NC1CCN(Cc2ccc(-c3ccc(-c4nc5ccccc5[nH]4)cc3)cc2)C1.O=C(O)C(F)(F)F` (stereo unspecified), the Inhibition in the test with Plasmodium falciparum [1] was found to be 100%; with Plasmodium falciparum [2] it was 100%; in the test with HepG2, 34%.
For the molecule `CC(=O)c1c[nH]c2ccc(/C=C/C(=O)NC3CCC(CCN4CCc5ccc(C#N)cc5CC4)CC3)cc12.Cl` (stereo unspecified), the Inhibition in the test with Plasmodium falciparum [1] is recorded as 100%; in the test on Plasmodium falciparum [2], 98%; in the test with HepG2 it was 11%.
The like results for `CN(C)CCNCc1ccc(-c2ccc(-c3nc4ccccc4[nH]3)s2)cc1.O=C(O)C(F)(F)F` were, in that order, 100%, 100% and 0%.
The like results for `CC(C)(C)NC(=O)C(c1ccc(F)cc1)N(C(=O)c1ccc(CN2CCOCC2)o1)c1ccc(C2CCCCC2)cc1` (stereo unspecified) were, in that order, 87%, 68% and 0%.
The like results for `COc1ccccc1-n1ccnc1SCC(=O)Nc1cc(C(F)(F)F)ccc1Cl` were, in that order, 97%, 97% and 0%.
For the molecule `CC(C)c1ccc(NC(S)=NN=Cc2ccccn2)cc1`, the Inhibition is listed as 100% in the test on Plasmodium falciparum [1], 98% in the test with Plasmodium falciparum [2] and 47% with HepG2.
